The supplement of paper PMC11634586
Counter-ions that a name gives are not always drawn.

What follows are compounds tested on NCI-H1688 (assay: inhibition of cell viability relative to untreated control (fraction); higher = stronger growth inhibition, active = 0.5 or more). Conditions: 30 µM; 24 h.
Procedure: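 Natural product library (TargetMol, 640 compounds) screened on NCI-H1688 SCLC cells at 30 µM for 24 h; viability by CCK-8 absorbance at 450 nm, normalised to untreated control and expressed as inhibition rate (fraction). Compounds with >50% reduction in viability were selected as hits.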
For COc1ccc(-c2coc3cc(O)cc(O)c3c2=O)cc1 [Biochanin A], the “inhibition of cell viability” value was -0.0526 (inactive). In the case of C[C@H]1COC2=C1C(=O)C(=O)c1c2ccc2c1CCCC2(C)C [Cryptotanshinone], the “inhibition of cell viability” value is reported as 1 (active). In the case of C/C=C(/C)C(=O)OC(C)(C)[C@@H]1Cc2c(ccc3ccc(=O)oc23)O1 [Columbianadin], the “inhibition of cell viability” value is reported as 0.338 (inactive). With CC(C)[C@@H]1CC[C@@H](C)C[C@H]1O [L-Menthol] the “inhibition of cell viability” value was 0.178 (inactive). Oc1cc(O)c2c(c1)OC(c1ccc(O)c(O)c1)C(OC1(c3ccc(O)c(O)c3)Oc3cc(O)cc(O)c3C(O)C1O)C2 (stereo not given) [Proanthocyanidins] was tested, and the “inhibition of cell viability” value was -0.126 (inactive). In the case of CC(/C=C/C=C(\C)C(=O)O[C@@H]1O[C@H](CO[C@@H]2O[C@H](CO)[C@@H](O)[C@H](O)[C@H]2O)[C@@H](O)[C@H](O)[C@H]1O)=C\C=C\C=C(C)\C=C\C=C(/C)C(=O)O[C@@H]1O[C@H](CO[C@@H]2O[C@H](CO)[C@@H](O)[C@H](O)[C@H]2O)[C@@H](O)[C@H](O)[C@H]1O [Crocin], the “inhibition of cell viability” value is reported as 0.267 (inactive). In the case of C=C(C)[C@H]1CC=C(C)CC1 [(R)-(+)-Limonene], the “inhibition of cell viability” value is reported as 0.281 (inactive). N[C@@H](Cc1cc(I)c(Oc2cc(I)c(O)c(I)c2)c(I)c1)C(=O)O [L-Thyroxine] was tested, and the “inhibition of cell viability” value was 0.22 (inactive). In the case of CN1c2ccccc2C(=O)N2CCc3c([nH]c4ccccc34)C21 (stereo in doubt) [Evodiamine], the “inhibition of cell viability” value is reported as 0.848 (active). For O=c1c2ccccc2oc2ccccc12 [Xanthone], the “inhibition of cell viability” value was -0.129 (inactive). COc1cc2c(cc1OC)[C@@H]1Cc3ccc(OC)c(OC)c3CN1CC2 [Rotundine, TETRAHYDROPALMATINE HYDROCHLORIDE] was tested, and the “inhibition of cell viability” value was -0.254 (inactive). In the case of CC(=O)OCC(=O)[C@@]1(O)CC[C@H]2[C@@H]3CCC4=CC(=O)CC[C@]4(C)[C@H]3C(=O)C[C@@]21C [Cortisone acetate], the “inhibition of cell viability” value is reported as -0.148 (inactive). For O=C(O)[C@@H](O)[C@H](O)[C@H](O)[C@@H](O)C(=O)O [Mucic Acid], the “inhibition of cell viability” value was 0.0761 (inactive). COc1ccc(C2CC(=O)c3c(O)cc(OC4OC(COC5OC(C)C(O)C(O)C5O)C(O)C(O)C4O)cc3O2)cc1OC (stereo not given) [Methyl hesperidin] was tested, and the “inhibition of cell viability” value was 0.00735 (inactive). C[C@H]1O[C@@H](O[C@H]2CC[C@@]3(C)[C@@H](CC[C@]4(C)[C@@H]3C=C[C@]35OC[C@@]6(CCC(C)(C)C[C@H]63)[C@@H](O)C[C@]54C)[C@]2(C)CO)[C@H](O)[C@@H](O[C@@H]2O[C@H](CO)[C@@H](O)[C@H](O)[C@H]2O)[C@H]1O [Saikosaponin A] was tested, and the “inhibition of cell viability” value was 1 (active). For Oc1cc2c(cc1O)[C@@H]1c3ccc(O)c(O)c3OC[C@]1(O)C2 [Hematoxylin], the “inhibition of cell viability” value was 0.0369 (inactive). For O=C1c2cccc(O)c2C(=O)c2c(O)cccc21 [Antrapurol], the “inhibition of cell viability” value was 0.783 (active). In the case of C/C=C1\[C@H]2C=C(C)C[C@]1(N)c1ccc(=O)[nH]c1C2 [(-)-Huperzine A (HupA)], the “inhibition of cell viability” value is reported as 0.178 (inactive). With COc1ccc2c(c1OC)C(=O)O[C@@H]2[C@H]1c2c(cc3c(c2OC)OCO3)CCN1C [Noscapine hydrochloride] the “inhibition of cell viability” value was 0.323 (inactive). In the case of CC[C@H](/C=C/[C@@H](C)[C@H]1CC[C@H]2[C@@H]3CC=C4C[C@@H](O)CC[C@]4(C)[C@H]3CC[C@]12C)C(C)C [Stigmasterol], the “inhibition of cell viability” value is reported as -0.0217 (inactive). In the case of C[C@H](O)[C@H]1CC[C@H]2[C@@H]3CC[C@@H]4C[C@H](O)CC[C@]4(C)[C@H]3CC[C@]12C [5Beta-Pregnane-3Alpha,20alpha-Diol], the “inhibition of cell viability” value is reported as -0.113 (inactive). For O=C(O)CCc1ccc(O)cc1 [Phloretic acid], the “inhibition of cell viability” value was 0.081 (inactive). In the case of O=Cc1ccc(O)c(O)c1 [Protocatechualdehyde], the “inhibition of cell viability” value is reported as 0.314 (inactive). In the case of COc1ccc(CC(=O)O)cc1OC [Homoveratrumic acid], the “inhibition of cell viability” value is reported as 0.0253 (inactive). For CN(C)[C@@H]1C(O)=C(C(N)=O)C(=O)[C@@]2(O)C(O)=C3C(=O)c4c(O)ccc(Cl)c4[C@@](C)(O)[C@H]3C[C@@H]12 [Chlortetracycline hydrochloride], the “inhibition of cell viability” value was -0.0618 (inactive). With CC(C)(O)CC[C@@H](O)[C@](C)(O)[C@H]1CC[C@@]2(O)C3=CC(=O)[C@@H]4C[C@@H](O)[C@@H](O)C[C@]4(C)[C@H]3CC[C@]12C [Ecdysterone] the “inhibition of cell viability” value was -0.0294 (inactive). O=c1c(O[C@@H]2O[C@H](CO)[C@H](O)[C@H](O)[C@H]2O)c(-c2ccc(O)c(O)c2)oc2cc(O)cc(O)c12 [Hyperoside] was tested, and the “inhibition of cell viability” value was -0.0387 (inactive). NC(=O)CCC(N)C(=O)O (racemic) [DL-Glutamine] was tested, and the “inhibition of cell viability” value was -0.221 (inactive). In the case of CC[C@H]1OC(=O)[C@H](C)[C@@H](O[C@H]2C[C@@](C)(OC)[C@@H](O)[C@H](C)O2)[C@H](C)[C@@H](O[C@@H]2O[C@H](C)C[C@H](N(C)C)[C@H]2O)[C@](C)(O)C[C@@H](C)CN(C)[C@H](C)[C@@H](O)[C@]1(C)O [Azithromycin dihydrate], the “inhibition of cell viability” value is reported as 0.037 (inactive). COC(=O)C1=CC[C@@]23CC[C@@H]([C@@](C)(/C=C/C=C(\C)C(=O)O)OC2=O)[C@@]3(OC(C)=O)CC1 [Pseudolaric Acid B] was tested, and the “inhibition of cell viability” value was 0.813 (active). In the case of C=C1C(=O)[C@]23[C@H](CC[C@@H]1[C@@H]2O)[C@]12CO[C@@]3(O)[C@H](O)[C@H]1C(C)(C)CC[C@@H]2O [Rubescensin A], the “inhibition of cell viability” value is reported as 0.984 (active). For OC[C@H]1O[C@@H](O[C@@H]2OC=C[C@H]3[C@H](O)[C@@H]4O[C@]4(CO)[C@@H]23)[C@H](O)[C@@H](O)[C@@H]1O [Catalpol], the “inhibition of cell viability” value was -0.0576 (inactive). With CN[C@@H]1[C@@H](O[C@H]2O[C@H](CO)[C@@H](N)[C@H](O)[C@H]2O)OC2C[C@@H](N)[C@@H](O[C@H]3[C@H](O)[C@@H](O)[C@H](N)C[C@@H]3N)OC2[C@@H]1O (stereo not given in full) [Apramycin sulfate] the “inhibition of cell viability” value was -0.0456 (inactive). With C=CCc1ccc(O)c(-c2cc(CC=C)ccc2O)c1 [Magnolol] the “inhibition of cell viability” value was -0.288 (inactive). With OC[C@H]1OC(O)[C@@H](O)[C@@H](O)[C@@H]1O (stereo not given in full) [Mannose] the “inhibition of cell viability” value was 0.0629 (inactive). For O=c1c2ccccc2nc2n1CCc1c-2[nH]c2ccccc12 [Rutaecarpine], the “inhibition of cell viability” value was -0.128 (inactive). With CCC(C)C(NC(=O)CNC(=O)C(CCC(N)=O)NC(=O)C1CCCN1C(=O)C(CC(=O)O)NC(=O)C(CCCNC(=N)N)NC(=O)C(NC(=O)C(NC(=O)C(N)CCCNC(=N)N)C(C)C)C(C)C)C(=O)NC(CCCNC(=N)N)C(=O)NC(C)C(=O)NC(Cc1c[nH]c2ccccc12)C(=O)NC(C(=O)NC(C)C(=O)NC(Cc1c[nH]c2ccccc12)C(=O)NC(CCCNC(=N)N)C(=O)NC(CC(N)=O)C(=O)NC(CCCNC(=N)N)C(=O)O)C(C)C (stereo not given) [Lysozyme] the “inhibition of cell viability” value was 0.471 (inactive). CC(=O)Oc1cc(C)c(OC(C)=O)c2ccccc12 [Menadiol Diacetate] was tested, and the “inhibition of cell viability” value was 0.384 (inactive). With COc1c2occc2cc2ccc(=O)oc12 [8-Methoxypsoralen] the “inhibition of cell viability” value was 0.302 (inactive). CC(C)(CO)C(O)C(=O)NCCCO (stereo not given) [Panthenol] was tested, and the “inhibition of cell viability” value was 0.0837 (inactive).
